Drawing on PubChem BioAssay AID463173 (ICCB-Longwood Screening Facility, Harvard Medical School, 2010), this text covers survival for 61 compounds.

Structures are written as SMILES. About 1,700 (3.3%) of roughly 52,000 compounds were called active. The entries come from a sample that favours actives as a whole. Unmarked numbers belong to inactive results. No stated cut-off is given here; in the data, active means survival mostly below about 52% (no sharp cut-off); inactive means mostly above about 56%.

This assay concerns Wild type. Briefly: S. aureus survival, RN4220 and DeltatarO strains – OD600, teichoic acid synthesis inhibitors, primary screen (AID 463173). Particulars: S. aureus RN4220 wild type/DeltatarO growth, OD600, 18 h, active compounds read low, concentration not given here.
`O=C(Nc1ccc2c(c1)OCO2)c1cccn(Cc2ccc(F)cc2)c1=O`: the survival is 59%.

`CC(c1ccccc1F)n1cc(C(=O)NC2CCCC2)nn1` (stereo unspecified): the survival was 103%.

On to `COc1ccccc1-n1c(/C=C/c2ccccc2)nc2ccccc2c1=O`, for which the survival was 80%. Take `O=C(Nc1ccc2c(c1)OCO2)c1cccn(Cc2cccc([N+](=O)[O-])c2)c1=O`: the survival is 77%. Take `COc1ccc(-n2c(/C=C\c3ccccc3F)nc3ccccc3c2=O)c(OC)c1`: the survival is 68%. Then `C1CNC2NCCNC2N1` (stereo unspecified), with 125%; and `CCCc1nc2ccccc2c(=O)n1-c1ccccc1`, with 127%. Then `Cc1cccc(-c2nc(CN3C(=O)CN=C(c4ccccc4)c4ccccc43)c(C)o2)c1`, with 2% (active); and `COc1ccc(CC2C(=O)N(C)C(=O)N(C)C2=O)cc1`, with 112%; and `CCSc1nnc(NC(=O)c2cccn(Cc3ccccc3Cl)c2=O)s1`, with 71%. Then `Cc1ccc(Cn2cccc(C(=O)Nc3cc(C)on3)c2=O)cc1`, with 81%; and `Cc1ccc(C)c(CN2C(=O)c3ccccc3Sc3ccc(C(=O)N4CCC5(CC4)OCCO5)cc32)c1`, with 14% (active).

Consider `CSc1nc2ccccc2c(=O)n1-c1ccccc1C`, for which the survival is 107%. Then `CN(C)c1ccc(NC(=O)c2sc3nc4c(cc3c2N)N2CCC4CC2)cc1`, with 114%; and `Cc1ccc(-n2c(/C=C\c3ccc(F)c(F)c3)nc3ccccc3c2=O)c(C)c1`, with 68%; and `O=S1(=O)N(Cc2ccccc2)CCCN1Cc1ccc(F)cc1Cl`, with 76%.

With `COc1ccc(CNCC(=O)N2CCC3(CC2)OCCO3)cc1`, the survival was 107%. Then `Cc1cc(-n2c(/C=C/c3ccc(Br)s3)nc3ccccc3c2=O)ccc1Br`, with 66%; and `O=C(COc1ccc(Br)cc1)Nc1ccc(Cl)cc1C(=O)c1ccccc1`, with 72%.

With `CC(C)(C)c1ccc(OCC(=O)Nc2ccc(Cl)cc2C(=O)c2ccccc2)cc1`, the survival was 63%. Then `COc1ccc(C(=O)Nc2ccc(Cl)cc2C(=O)c2ccccc2)c(OC)c1`, with -2% (active). Then `O=C1CN=C(c2ccccc2Cl)c2cc(Cl)ccc2N1Cc1cccc(Cl)c1`, with 128%. Then `O=C(c1ccc2c(c1)N(Cc1ccc(F)cc1Cl)C(=O)c1ccccc1S2)N1CCC2(CC1)OCCO2`, with 78%; and `O=C(Nc1ccc(Br)cc1C(=O)c1ccccc1Cl)c1ccccc1F`, with 76%; and `O=S1(=O)N(Cc2ccccc2)CCCN1Cc1cccc(Cl)c1`, with 78%. As to `CCCCc1nn2c(=O)cc(COC(=O)Cc3ccccc3)nc2s1`, the survival was 84%. Then `Cc1ccccc1-n1c(/C=C/c2c(C)[nH]c3ccccc23)nc2ccccc2c1=O`, with 6% (active). Turning to `COc1ccc(CN2CCNCC2)cc1`, the survival is 98%.

Consider `COc1cccc(-n2c(/C=C\c3ccc(Cl)cc3)nc3ccccc3c2=O)c1`, for which the survival is 48%. In the case of `CC(C)C(=O)c1cn(Cc2ccccc2C#N)c2ccccc12`, the survival was 115%. As for `CSc1ncc(C(=O)Nc2ccc(Cl)cc2C(=O)c2ccccc2)c(C)n1`, the survival was 88%.

As for `Cc1ccc(NC(=O)N(Cc2ccc3c(c2)OCO3)C2CCN(Cc3ccccc3)CC2)cc1C`, the survival is -1% (active). Then `COc1ccccc1C1SCC(=O)Nc2c1c(C)nn2-c1cccc(C)c1` (stereo unspecified), with -10% (active); and `N#CC(C#N)=Cc1cc(Br)cs1`, with 94%. Then `Cc1ccccc1-c1nc(CN2C(=O)CN=C(c3ccccc3)c3ccccc32)c(C)o1`, with 2% (active); and `Cc1cc(NC(=O)c2cccn(Cc3cccc(Cl)c3)c2=O)no1`, with 72%; and `Cc1cccc(CN2CCN(C(=O)COc3ccccc3)CC2)c1`, with 108%. As for `CCc1cc2c(s1)NC(=O)CN=C2c1cccs1`, the survival was 112%.

`N#Cc1cccc(NC(=O)CSc2nc3c(cc2C#N)N2CCC3CC2)c1`: the survival was 76%. Then `O=C(Nc1ccc(Cl)cc1C(=O)c1ccccc1)c1cc(Cl)cc(Cl)c1`, with 140%. Then `Cc1cccc2sc(NC(=O)c3cccn(Cc4ccccc4)c3=O)nc12`, with 78%.

Take `Nc1c(C(=O)Nc2cccc(Br)c2)sc2nc3c(cc12)N1CCC3CC1`: the survival is 63%. Then `N#Cc1cc2c(nc1SCC(=O)Nc1cccc(F)c1)C1CCN2CC1`, with -3% (active).

On to `CCc1ccc(OCC(=O)N2CCN(CCc3ccccn3)CC2)cc1`, for which the survival is 83%. Regarding `Cc1ccccc1-n1c(/C=C/c2ccccc2F)nc2ccccc2c1=O`, the survival was 7% (active). Consider `O=c1c2ccccc2nc(/C=C/c2ccccc2F)n1-c1cccc(O)c1`, for which the survival was 11% (active). Then `CCCOc1ccc(C2SCC(=O)Nc3c2c(C)nn3-c2cccc(C)c2)cc1OC` (stereo unspecified), with 62%; and `O=C(Nc1ccc(Br)cc1C(=O)c1ccccc1)c1ccccc1`, with -1% (active). Then `CCC(C)N1CCN(Cc2ccccc2)CC1` (stereo unspecified), with 111%; and `CCCc1nc(SC)ncc1C(=O)Nc1ccc(Cl)cc1C(=O)c1ccccc1`, with 84%; and `COc1ccc(-c2nc(CN3C(=O)CN=C(c4ccccc4)c4ccccc43)c(C)o2)cc1OC`, with 96%. Then `CN1C(=O)C(=Cc2ccco2)C(=O)N(C)C1=O`, with 109%; and `Cc1ccc(CN2C(=O)c3ccccc3Sc3ccc(C(=O)N4CCC5(CC4)OCCO5)cc32)cc1`, with 75%; and `Nc1c(C(=O)Nc2ccc(Cl)c(C(F)(F)F)c2)sc2nc3c(cc12)N1CCC3CC1`, with 1% (active).

Regarding `Cc1ccc2scc(N3CCN(C)CC3)c(=O)c2c1`, the survival was 136%.

`Cc1ccccc1-n1c(/C=C/c2ccc(O)cc2)nc2ccccc2c1=O`: the survival was 48%. Then `O=c1c2ccccc2nc(/C=C\c2ccccc2F)n1-c1ccc(O)cc1`, with 73%; and `c1cc(C2CCNCC2)ccn1`, with 104%; and `CN1CCC2(CC1)CC(NC=O)c1ccccc1O2` (stereo unspecified), with 108%. With `CCC(N)C(=O)c1ccc(Cl)cc1` (stereo unspecified), the survival is 105%. Take `Cc1ccc(-c2nc(CN3C(=O)CN=C(c4ccccc4)c4ccccc43)c(C)o2)cc1`: the survival is 72%.
